Compound activity (PubChem)
Compounds with a hit are over-represented: about 1.8% of the library has one in this group of screens.
Peg3 imprint – genomic imprint erasure induction; mouse ES Peg3-LacZ reporter, beta-gal luminescence, 40 h; Potency, µM (top dose mostly 60.7 µM), hits mostly activators; 0.02% of 110,000 active
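Each well holds 300 Peg3LacZ-Neo (maternal) female ES cells incubated 40 h at 37C, 5% CO2. LacZ is measured by BetaGlo luminescence, with AC50 and maximum efficacy derived from dose-response curves.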
p53ts 39C kill – cytotoxicity in p53ts cells at nonpermissive temperature; H1299-p53A138V viability at 39C, ATP luminescence, 24 h; Potency, µM (titrated, usually from 46.1 µM), hits mostly cytotoxic; 1.5% of 130,000 active; further: nearly all actives have a fitted effect of over 55% in size
p53ts 32C kill – p53ts cell cytotoxicity, permissive temperature; 0.93% of 130,000 active; H1299-p53A138V at 32C, ATP luminescence viability, 24 h; Potency, µM (top dose mostly 46.1 µM), hits mostly cytotoxic; further: nearly all actives have a fitted effect of over 55% in size
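Cells: H1299 p53ts (A138V), 600/well, pre-incubated 16–30 h at 37C. Cpd up to 46 uM, 24 h, 32C. Readout: ATPlite luminescence, 20 min RT. Normalization: DMSO vs tamoxifen 100 uM. AC50 by Hill equation.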
A number is an active result; ! = a repeat was not active; [ ] = remark or other dose. The call rests on the fitted dose curve; in most records, active means well fitted curve in the direction sought with a large enough effect; inconclusive means small, poorly fitted or top-dose-only effect, or another doubt; inactive means no such curve, though single readings can be large; an effect the other way counts as inactive or inconclusive.

What do the screens show for `CO[C@@H]1COC(=O)C/C=C\[C@@H](C)COC(=O)[C@H](COCc2ccccc2)NC(=O)C/C=C\[C@H]1C`?
p53ts 39C kill: inactive[9.22 µM]; p53ts 32C kill: inactive[9.22 µM]

How did CCOC(=O)c1ccc(NC(=O)CSc2nc3c(c(=O)n2C)SC(C)C3)cc1 (stereo not drawn) do in these assays?
Peg3 imprint: inactive; p53ts 39C kill: 12.6µM; p53ts 32C kill: 7.94µM

What do the screens show for `CCOc1cc(C(=O)Nc2cc(C)on2)cc(OCC)c1OCC`?
Peg3 imprint: inactive; p53ts 39C kill: inactive; p53ts 32C kill: inactive

How did CC(C)(C)CC(C)(C)c1ccc(O)c(C[N+](C)(C)[O-])c1 do in these assays?
Peg3 imprint: inactive[10.9 µM]; p53ts 39C kill: inactive[9.22 µM]; p53ts 32C kill: inactive[9.22 µM]

How did CCSc1ncc(Cl)c(C(=O)Nc2c(C(=O)Nc3cccc(C)c3)oc3ccccc23)n1 do in these assays?
Peg3 imprint: inactive[10.9 µM]; p53ts 39C kill: inactive; p53ts 32C kill: inactive

What do the screens show for `COc1ccc(C2C(=O)c3ccccc3C2=O)c(OC)c1`?
Peg3 imprint: inactive; p53ts 39C kill: inactive; p53ts 32C kill: inactive

How did Cc1ccc(CNC(=O)c2ccc(N3CCCC3)c(NC(=O)Nc3ccc(F)c(Cl)c3)c2)cc1 do in these assays?
Peg3 imprint: inactive[10.9 µM]; p53ts 39C kill: inactive; p53ts 32C kill: inactive

How did CCc1ccc(OCC(=O)Nc2ccc3c(c2)c2ccccc2n3CC)c(Br)c1 do in these assays?
Peg3 imprint: inactive[10.9 µM]; p53ts 39C kill: 13µM; p53ts 32C kill: inactive

Results for CCC(=O)N1CCc2cc(Br)cc(S(=O)(=O)N3CCN(c4cccc(Cl)c4)CC3)c21 ?
Peg3 imprint: inactive[10.9 µM]; p53ts 39C kill: inactive; p53ts 32C kill: inactive

How did CCCN(CCC)CCNC(=O)c1nn(C)c2c1CS(=O)(=O)c1ccccc1-2 do in these assays?
Peg3 imprint: inactive[10.9 µM]; p53ts 39C kill: inactive; p53ts 32C kill: inactive

Results for Cc1cccn2c(=O)c3cc(C(=O)NCc4ccccc4)c(=N)n(CCOCCO)c3nc12 ?
Peg3 imprint: inactive[10.9 µM]; p53ts 39C kill: inactive; p53ts 32C kill: inactive

Results for CCCCCOC(=O)c1[nH]c2c(c1C)C(=O)C(C(=O)OC)C(C)C2 (stereo not drawn) ?
Peg3 imprint: inactive; p53ts 39C kill: inactive; p53ts 32C kill: inactive

How did CCCCN(C)C(=O)c1ccc2c(=O)n3nc(Nc4cc(C)ccc4C)sc3nc2c1 do in these assays?
Peg3 imprint: inactive[10.9 µM]; p53ts 39C kill: inactive; p53ts 32C kill: inactive

How did Fc1ccc(-c2cn3cc(Cc4ccccc4)sc3n2)cc1 do in these assays?
Peg3 imprint: inactive[10.9 µM]; p53ts 39C kill: 5.01µM; p53ts 32C kill: 2.24µM

How did COc1cccc(-c2nccc(NCc3cccs3)n2)c1 do in these assays?
Peg3 imprint: inactive; p53ts 39C kill: 12.6µM; p53ts 32C kill: inconclusive

What do the screens show for `CCc1ccc(NS(=O)(=O)c2ccc3[nH]c4c(c3c2)CCCCCC4)cc1`?
Peg3 imprint: inactive[10.9 µM]; p53ts 39C kill: 20µM; p53ts 32C kill: inactive

Results for O=C(Nc1cccc(C(F)(F)F)c1)c1cc2nc(-c3ccccc3)cc(C(F)(F)F)n2n1 ?
Peg3 imprint: inactive[10.9 µM]; p53ts 39C kill: inactive; p53ts 32C kill: inactive

Results for COc1ccccc1NC(=O)C1=C(C)Nc2nc(SCc3ccccc3F)nn2C1c1ccncc1 (stereo not drawn) ?
Peg3 imprint: inactive[10.9 µM]; p53ts 39C kill: inactive; p53ts 32C kill: inactive

What do the screens show for `COc1ccc(NC(=O)CSc2c3c(nc4ccc(Cl)cc24)CCCC3)cc1Cl`?
Peg3 imprint: inactive[10.9 µM]; p53ts 39C kill: inconclusive; p53ts 32C kill: inactive

Results for COc1cccc(-c2cc(C(=O)N/N=C/c3ccccc3O)[nH]n2)c1 ?
p53ts 39C kill: 10µM; p53ts 32C kill: inconclusive

Results for Cc1ccc(NC(=O)CSc2ncc3c(n2)-c2ccccc2N(C)S3(=O)=O)c(Cl)c1 ?
Peg3 imprint: inactive[10.9 µM]; p53ts 39C kill: inconclusive; p53ts 32C kill: inactive

Results for Cc1ccc(-n2ncc3c(N4CCCCCC4)ncnc32)cc1 ?
Peg3 imprint: inactive[10.9 µM]; p53ts 39C kill: 2.51µM; p53ts 32C kill: 3.16µM

How did O=C(NCC1CCN(Cc2cccc(Cl)c2)CC1)Nc1cc(Cl)ccc1Cl do in these assays?
Peg3 imprint: inactive[10.9 µM]; p53ts 39C kill: 13µM; p53ts 32C kill: inconclusive

Results for CCc1ccc(OCC(=O)Nc2ccc3c(c2)c2ccccc2n3CC)cc1 ?
Peg3 imprint: inactive[10.9 µM]; p53ts 39C kill: inconclusive; p53ts 32C kill: inconclusive

How did O=C(c1ccc2c(c1)N(Cc1c(F)cccc1Cl)C(=O)c1ccccc1S2)N1CCOCC1 do in these assays?
Peg3 imprint: inactive[10.9 µM]; p53ts 39C kill: inactive; p53ts 32C kill: inactive

What do the screens show for `Cc1nc2nc(SCc3c(F)cccc3Cl)nn2c(C)c1Cc1ccccc1`?
Peg3 imprint: inactive[10.9 µM]; p53ts 39C kill: inactive; p53ts 32C kill: inactive

Results for COc1ccccc1N1C(=O)N(C(C)=O)C2C1Nc1ccccc1N2C (stereo not drawn) ?
Peg3 imprint: inactive; p53ts 39C kill: inconclusive; p53ts 32C kill: inconclusive

How did COc1ccc(C(=O)NCCCn2ccnc2)cc1 do in these assays?
Peg3 imprint: inactive; p53ts 39C kill: inactive; p53ts 32C kill: inactive

How did CCCNC(=O)c1ccc(Cn2c(=O)c3cccn3c3cccnc32)cc1 do in these assays?
Peg3 imprint: inactive[10.9 µM]; p53ts 39C kill: inactive; p53ts 32C kill: inactive

What do the screens show for `COC(=O)c1c(SCC(=O)Nc2cc(OC)cc(OC)c2)[nH]c2ccc(C)cc2c1=O`?
Peg3 imprint: inactive[10.9 µM]; p53ts 39C kill: 5.01µM; p53ts 32C kill: inactive

How did Cc1ccc(CNC(=O)C2CCN(C(=O)c3cnn(-c4ccccc4)c3-n3cccc3)CC2)cc1 do in these assays?
Peg3 imprint: inactive[10.9 µM]; p53ts 39C kill: inactive; p53ts 32C kill: inactive

How did COc1ccc(CNCCC(c2ccc3c(c2)OCO3)c2ccccc2OC)cc1 (stereo not drawn) do in these assays?
Peg3 imprint: inactive[10.9 µM]; p53ts 39C kill: 15.8µM; p53ts 32C kill: inconclusive

What do the screens show for `COCCCNC(=O)c1ccc2c(c1)nc(C)n2-c1cccc(C)c1`?
Peg3 imprint: inactive[10.9 µM]; p53ts 39C kill: inactive; p53ts 32C kill: inactive

Results for Cc1ccc(CSc2nc3cccnc3n2Cc2ccc(C(=O)NCCc3cccs3)cc2)cc1 ?
p53ts 32C kill: 5.01µM

Results for c1csc(CNc2ccnc(-c3ccc4c(c3)OCO4)n2)c1 ?
Peg3 imprint: inactive; p53ts 39C kill: 10µM; p53ts 32C kill: 12.6µM

How did COC(=O)c1ccc(C(NC(=O)OCc2ccccc2)/C(=C/[C@@H](C)C(=O)NCCF)c2cccnc2)cc1 (stereo partly drawn) do in these assays?
Peg3 imprint: inactive; p53ts 39C kill: inactive; p53ts 32C kill: inactive

Results for CC(C)c1ccc(NC(=O)C2CCCN(S(=O)(=O)c3ccc4[nH]c(=O)ccc4c3)C2)cc1 (stereo not drawn) ?
Peg3 imprint: inactive[10.9 µM]; p53ts 39C kill: 10µM; p53ts 32C kill: inconclusive

What do the screens show for `CC(C)Oc1ccc(CNC(=O)c2ccc(NC(=O)N3CCSc4ncccc43)cc2)cc1`?
Peg3 imprint: inactive[10.9 µM]; p53ts 39C kill: inactive; p53ts 32C kill: inactive

What do the screens show for `O=Nc1c(-c2c(O)[nH]c3ccccc23)[nH]c2ccccc12`?
Peg3 imprint: inactive; p53ts 39C kill: 25µM; p53ts 32C kill: 25µM

Results for CCOc1ccc(C2CC(=O)c3c([nH]c(C(=O)OCC4CCCCC4)c3C)C2)cc1 (stereo not drawn) ?
Peg3 imprint: inactive[10.9 µM]; p53ts 39C kill: inactive; p53ts 32C kill: inactive

Results for CCOc1ccc(NC(=O)c2ccccc2CO)cc1 ?
Peg3 imprint: inactive; p53ts 39C kill: inconclusive; p53ts 32C kill: inconclusive

What do the screens show for `CCCn1c(-c2ccc(F)cc2)nc2c(NCCCN(CC)CC)nc(C)nc21`?
Peg3 imprint: inactive; p53ts 39C kill: inactive; p53ts 32C kill: inactive

What do the screens show for `c1ccc(C(c2ccccc2)N2CC3(CCNCC3)C2)cc1`?
p53ts 39C kill: inactive; p53ts 32C kill: inactive
